In paper PMC5540273 (PLoS ONE, 2017):

The compounds below were run on T1, ADCK3. Conditions: concentration: 1 μM, replicates: in singlicate; n = 1.
T1 construct: gene CABC1
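Note: KINOMEscan kinase panel screen.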

SMILES | %Inh [%]
N#Cc1ccc(-c2cc(-c3c[nH]nc3-c3ccccn3)ccn2)cc1 [GW693028] | 0
O=C(Nc1n[nH]c2cc(-c3cccc(F)c3)ccc12)C1CC1 [SB-735464] | 0
COc1cc2c(cc1OC[C@@H](O)CO)ncc1c3ccc(C#N)cc3[nH]c21 | 0
CCCCCc1nc2c(N)ncnc2n1CCCCC [SKF-97255] | 1
Cc1cccc(Cn2ccn3c(=O)cc(N4CCOCC4)nc23)c1 [GSK2297542] | 27
CCn1cnc2c(N)ncnc21 [GW345098] | 19
Cn1ccc2ncnc(Oc3ccc(NC(=O)Nc4ccncc4)c(Cl)c3)c21 | 0
Cn1cc(-c2ccc3c(c2)CCN3C(=O)Cc2ccccc2Cl)c2c(N)ncnc21 [GSK2608885] | 1
Cl.Nc1ncnc2occ(-c3ccc(NC(=O)Nc4cc(C(F)(F)F)ccc4F)cc3)c12 [SB-707548] | 10
Cc1ccc(C(=O)NCC(N)=O)cc1-n1c(C)cc(OCc2ccc(F)cc2F)c(Br)c1=O | 27
NCC(NC(=O)c1cc(-c2cn[nH]c2)c(-c2ccnc3[nH]ccc23)s1)c1ccccc1.O=C(O)C(F)(F)F.O=C(O)C(F)(F)F (stereo not shown) [GSK1325775] | 52
CN(C(=O)c1ccc(-c2cc(-c3c[nH]nc3-c3ccccn3)ccn2)cc1)C1CCOCC1 [GW810083] | 1
Cc1nnc(-c2ccc(C)c(-c3ccc(C(=O)Nc4ccc(NS(C)(=O)=O)cc4)cc3)c2)o1 [GW702865] | 20
